Experiment [1] is described as follows: qHTS assay to identify small molecule antagonists of the retinoid acid receptor (RAR) signaling pathway - cell viability counter screen (AID 1159551). Also: nearly all actives have a fitted effect of over 35% in size. The essentials: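 C3RL4 cells were seeded overnight at 37 C, then treated with compounds plus 1 uM (final) retinol for 6 h at 37 C. Viability was read as ATP by CellTiter-Glo luminescence after 30 min at room temperature.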

The nature of experiment [2]: qHTS assay to identify small molecule antagonists of the retinoic acid receptor (RAR) signaling pathway (AID 1159552; also: nearly all actives have a fitted effect of over 50% in size; also: potency is read from the fitted curve at half-maximal effect). The method in brief: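 Antagonism of retinol-induced RARE reporter activity was measured in C3RL4 cells. Exposure to compounds and 1 uM final retinol lasted 6 hr at 37 C, with luminescence as endpoint.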
A short description of experiment [3]: qHTS assay to identify small molecule agonists of the retinoic acid receptor (RAR) signaling pathway (AID 1159553). Also: potency is read from the fitted curve at half-maximal effect. The settings on record: C3RL4 RARE luciferase reporter, agonist, 6 h; activation: at 73.3 µM (top of the series) unless noted. The essentials:
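C3RL4 cells carrying a RARE luciferase reporter were plated overnight at 37 C, then exposed to compounds in DMSO for 6 hr at 37 C and 5% CO2. Luminescence was read 30 min after luciferase reagent addition at room temperature.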

Experiment [4] can be described thus: qHTS assay to identify small molecule antagonists of the estrogen related receptor (ERR) signaling pathway from Tox21 library - cell viability counter screen (AID 1224834). Also: nearly all actives have a fitted effect of over 30% in size. Also: potency is read from the fitted curve at half-maximal effect. The essentials:
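ERR reporter cells were plated 6 h before compound addition, then exposed to test compounds in DMSO for 17.5 h at 37 C. Viability was read as CellTiter-Fluor fluorescence after a 30-minute incubation at 37 C.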
Background: Quantitative high-throughput screening tests each substance at several concentrations.

Experiment [5] is described as follows: qHTS assay to identify small molecule antagonists of the estrogen related receptor (ERR) signaling pathway - cell viability counter screen (AID 1224818).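 Also: viability measured after 17.5 h of compound exposure.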 The method in brief:
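ERR reporter cells plated 6 h at 37 C/5% CO2, then compounds in DMSO pin-transferred and incubated 17.5 h at 37 C. Viability read as CellTiter-Fluor fluorescence after 30 min at 37 C.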

A short description of experiment [6]: qHTS assay to identify small molecule antagonists of the estrogen related receptor (ERR) signaling pathway (AID 1224819; also: nearly all actives have a fitted effect of over 50% in size; also: potency is read from the fitted curve at half-maximal effect). The essentials: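 ERR reporter cells were plated at 2,000 cells/well and left 6 h at 37 C/5% CO2 before pin-tool transfer of compounds in DMSO. After 18 h at 37 C, One-Glo was added and luminescence was read 30 min later at room temperature.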

The nature of experiment [7]: qHTS assay to identify small molecule agonists of the estrogen related receptor (ERR) signaling pathway (AID 1224820). The essentials: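 ERR reporter cell line (from NTP), 2,000 cells/well, incubated 6 h before compound addition, then 18 h at 37 C. Luminescence measured 30 min after One-Glo reagent at room temperature.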
The subject of experiment [8] is estrogen-related receptor alpha (ERRalpha) with PGC-1alpha coactivator, human. Nature of the experiment: qHTS assay to identify small molecule antagonists of the estrogen related receptor signaling pathway with the pleiotropic PPARgamma coactivator (PGC) (AID 1224821; calls by dose curve; also: nearly all actives have a fitted effect of over 50% in size; also: potency is read from the fitted curve at half-maximal effect). The essentials: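 PGC/ERR reporter cell line, plated 6 h before compound addition, then exposed 18 h at 37 °C. Luciferase activity read by luminescence 30 min after One-Glo addition; decrease indicates antagonism.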

A short description of experiment [9]: qHTS assay to identify small molecule antagonists of the estrogen related receptor signaling pathway with the pleiotropic PPARgamma coactivator (PGC) cell viability counter screen (AID 1224822; also: potency is read from the fitted curve at half-maximal effect). The method in brief:
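PGC/ERR cells were seeded at 2,000 cells/well, rested 6 h at 37 C/5% CO2, then given compounds in DMSO by pin tool and incubated 17.5 h at 37 C. Viability came from CellTiter-Fluor fluorescence after 30 min.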

The nature of experiment [10]: qHTS assay to identify small molecule agonists of the estrogen related receptor signaling pathway with the pleiotropic PPARgamma coactivator (PGC) (AID 1224823). The method in brief:
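PGC/ERR reporter cells seeded 6 h, then exposed to compounds (23 nL in DMSO) for 18 h at 37 C. One-Glo luciferase luminescence read after 30 min at room temperature.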

Several values for one entry are separate records, joined by “and”; a condition that tells them apart may be missing. Identical values can stand only once. Records with an inconclusive call do not appear. More than one record can exist for a structure, and the calls need not agree. Activity calls are given as the source filed them. Unless noted, calls follow the shape of the dose curve; as a rule, active = well fitted curve in the direction sought with a large enough effect in the repeat runs; inconclusive = weak or mixed curves; inactive = no such curve, though single readings can be large; an effect the other way counts as inactive or inconclusive.

As for `Cc1ccc(C)c(S(=O)(=O)O)c1`, the Potency result in experiment [1], in experiment [2], in experiment [3] and in experiment [4] was “inactive” in each case.
With `COc1c2ccoc2cc2oc(=O)ccc12`, the Potency entry in experiment [1], in [2] and in [4] was “inactive” throughout.
`C[n+]1ccn(CCO)c1`: the Potency result in experiment [1], in experiment [2] and in experiment [4] was “inactive” throughout.
With `CC(CN1c2ccccc2Sc2ccccc21)N(C)C` (stereo not drawn), the Potency entry in experiment [1], in [6], in [8] and in experiment [9] was “inactive” throughout. Moreover, the Potency in experiment [2] is 27.6 µM (active) and 48.6 µM (active) and 26.6 µM (active); in experiment [4], 69.3 µM (active) and 61.1 µM (active). Moreover, the call in experiment [5], in experiment [7] and in experiment [10] was inactive.
Turning to `CC/C(C)=N/O`, the Potency entry in experiment [1], in experiment [2] and in experiment [4] was “inactive” throughout.
Consider `CCCCC(=O)O`, for which the Potency result in experiment [1], in experiment [2] and in [4] was “inactive” each time.
`OC1CCCCC1`: the Potency result in experiment [1], in experiment [2], in [3] and in experiment [4] was “inactive” each time.
In the case of `CN1Cc2c(N)cccc2C(c2ccccc2)C1` (stereo not drawn), the Potency entry in experiment [1], in experiment [2], in experiment [9] and in [4] was “inactive” in each case. For the same compound, the result in experiment [5] was inactive.
In the case of `CCOC(=O)CC(=O)OCC`, the Potency result in [1], in experiment [2], in experiment [3] and in [4] was “inactive” throughout.
Consider `NC(=O)NC(N)=O`, for which the Potency result in experiment [1], in [2], in experiment [3] and in [4] was “inactive” each time.
On to `NC1CCCCC1N` (stereo not drawn), for which the Potency entry in experiment [1], in experiment [2] and in [4] was “inactive” in each case.
Regarding `O=c1n(CCCN2CCN(c3cccc(Cl)c3)CC2)nc2ccccn12`, the Potency entry in experiment [1], in [2], in experiment [6] and in [9] was “inactive” throughout. Besides, the call in [5] and in experiment [7] was inactive.
As for `COc1ccccc1[N+](=O)[O-]`, the Potency result in experiment [1], in experiment [2], in [3] and in [4] was “inactive” throughout.
As to `CCCCCNCCCCC`, the Potency entry in experiment [1], in [2] and in [4] was “inactive” in each case.
As for `OCCOCCOCCOCCOCCO`, the Potency entry in experiment [1], in experiment [2], in [3] and in experiment [4] was “inactive” each time.
Turning to `O=Cc1ccc(CO)o1`, the Potency result in experiment [1], in experiment [2], in experiment [3] and in [4] was “inactive” throughout.
As for `Nc1nc(N)c2nc(-c3ccccc3)c(N)nc2n1`, the Potency result in experiment [1], in experiment [2], in [8], in experiment [9] and in experiment [4] was “inactive” throughout. In addition, the Potency in experiment [3] was 17.4 µM (active) and inactive. In addition, the outcome in [5] and in experiment [7] was inactive.
On to `Brc1ccc(Oc2ccc(Br)cc2)cc1`, for which the Potency result in experiment [1], in experiment [2], in experiment [3] and in [4] was “inactive” in each case.
With `NC(=O)c1ncn([C@@H]2O[C@H](CO)[C@@H](O)[C@H]2O)n1`, the Potency result in experiment [1], in experiment [9] and in [4] was “inactive” each time. In [5], the compound was called inactive.
`CC[N+](CC)(CC(=O)Nc1c(C)cccc1C)Cc1ccccc1`: the Potency result in [1] and in experiment [4] was “inactive” throughout.
As to `CC(COCC(C)OC(=O)c1ccccc1)OC(=O)c1ccccc1` (stereo not drawn), the Potency result in [1], in [2] and in experiment [4] was “inactive” throughout.
In the case of `CC/C=C(\C(=O)N[C@@H]1C(=O)N2C(C(=O)OCOC(=O)C(C)(C)C)=C(COC(N)=O)CS[C@H]12)c1csc(N)n1`, the Potency result in [1], in experiment [2] and in experiment [4] was “inactive” each time.
For the compound `NC(N)=S`, the Potency entry in [1] and in experiment [4] was “inactive” throughout.
Regarding `CCN(CC)CCNC(=O)c1ccc(N)cc1`, the Potency entry in experiment [1], in experiment [9] and in experiment [4] was “inactive” in each case. Also, in experiment [5], the outcome was inactive.
With `Clc1cccc(Cl)c1NC1=NCCN1`, the Potency entry in experiment [1], in experiment [9] and in experiment [4] was “inactive” in each case. Further, the result in experiment [5] was inactive.
With `C=CC(C)(C)C`, the Potency result in [1], in experiment [2] and in [4] was “inactive” in each case.
In the case of `O=C1CCCCCCCCCCC1`, the Potency entry in experiment [1], in experiment [2] and in experiment [4] was “inactive” each time.
`Cc1cc(C)cc(O)c1`: the Potency entry in experiment [1], in experiment [2] and in experiment [4] was “inactive” each time.
As for `c1cnc2c(c1)ccc1cccnc12`, the Potency result in [1] was “inactive”. Moreover, the Potency is 2.19 µM (active) and 9.69 µM (active) and 2.73 µM (active) in [3]; 2980 nM (active) in [6]; 2030 nM (active) in experiment [8]; 6680 nM (active) in experiment [9]; 19.5 µM (active) and 2.17 µM (active) and 4.86 µM (active) in [4]. Moreover, the compound was called inactive in experiment [7] and in [10].
For the compound `CC(C)c1ccc(C(C)C)cc1`, the Potency result in experiment [1] and in experiment [4] was “inactive” in each case.
With `O=C1OC(=O)c2c(Cl)c(Cl)c(Cl)c(Cl)c21`, the Potency entry in experiment [1], in experiment [2] and in experiment [4] was “inactive” in each case.
As to `CCc1cccc(CC)c1N`, the Potency result in [1] and in experiment [4] was “inactive” in each case.
In the case of `O=C(O)C1=NN(c2ccc(S(=O)(=O)O)cc2)C(=O)C1`, the Potency result in experiment [1], in [2] and in experiment [4] was “inactive” throughout.
Take `CC(=O)c1nccs1`: the Potency entry in experiment [1], in [2] and in experiment [4] was “inactive” each time.
`Cc1ncc(CO)c(CO)c1O`: the Potency entry in [1] and in experiment [4] was “inactive” in each case.
As for `CCc1cccc(O)c1`, the Potency entry in experiment [1] and in experiment [4] was “inactive” throughout.
With `CC(=O)CC(=O)N(C)C`, the Potency entry in experiment [1] and in experiment [4] was “inactive” in each case.
Take `COc1ccc(N)c(OC)c1`: the Potency entry in experiment [1] is “inactive”. The Potency entry in experiment [4] was “inactive and 54.5 µM (active)”.
With `CCCOC(=O)NCCCN(C)C`, the Potency result in [1], in [2] and in [4] was “inactive” in each case.
Take `CCn1cc(C(=O)O)c(=O)c2cc3c(cc21)OCO3`: the Potency result in experiment [1] and in experiment [9] was “inactive” in each case. Besides, in [5], the outcome was inactive.
For `C1CCCNCC1`, the Potency entry in [1] and in [4] was “inactive” each time.
As to `Cc1ccccc1C=O`, the Potency entry in experiment [1] and in [4] was “inactive” in each case.
Regarding `CCCN(CCC)C(=O)SCC`, the Potency result in experiment [1] and in experiment [4] was “inactive” in each case.
Turning to `O=C1C(N(CO)C(=O)NCO)N(CO)C(=O)N1CO` (stereo not drawn), the Potency entry in experiment [1], in [2] and in experiment [4] was “inactive” throughout.
Take `O=C(NCC1CCCCN1)c1cc(OCC(F)(F)F)ccc1OCC(F)(F)F` (stereo not drawn): the Potency entry in experiment [1] and in experiment [4] was “inactive” in each case.
In the case of `CC1(C)[C@@H](O[C@H]2O[C@H](C(=O)O)[C@@H](O)[C@H](O)[C@H]2O[C@@H]2O[C@H](C(=O)O)[C@@H](O)[C@H](O)[C@H]2O)CC[C@]2(C)[C@H]3C(=O)C=C4[C@@H]5C[C@@](C)(C(=O)O)CC[C@]5(C)CC[C@@]4(C)[C@]3(C)CC[C@@H]12`, the Potency entry in experiment [1], in experiment [3] and in experiment [4] was “inactive” in each case.
